The record followed here is PubChem BioAssay (NCATS).

Each structure is given as a SMILES string. Where “and” joins values, the source holds several entries; their conditions need not be identical. Identical values can stand only once. Results filed as inconclusive are left out. Calls of active or inactive are those of the source. Unless noted, how the calls were made is not given here. Peptide text beside a SMILES is read from it.

A short description of experiment [1]: qHTS Assay for Identifying Gametocytocidal Compounds (AID 743244; active means well fitted curve in the direction sought with a large enough effect; an effect the other way counts as inactive or inconclusive; further: potency means the concentration at half of the fitted maximal effect;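 on max response: on the % scale 0 is the no-effect control and ±100 the full control effect; actives lower the fluorescent signal which means gametocytes are killed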). The settings on record: P. falciparum 3D7 stage III-V gametocytes, alamarBlue, 72 h; max response: stronger effect = lower value. A digest of the protocol:
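Fluorescence at Ex 525/Em 598 nm, recorded 24 h after alamarBlue addition, reports residual metabolic activity of 3D7 gametocytes (stages III–V) following 72 h compound exposure at 37 °C, 5% CO2.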
For orientation: Quantitative high-throughput screening tests each substance at several concentrations.

Experiment [2] can be described thus: High-throughput drug toxicity screening in the BPDCN cell line Gen2.2 (AID 1224824).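 Further: cells exposed to compounds for 48 h before reading.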 The settings on record: Gen2.2 BPDCN cells; at 45.8 µM (top of the series) unless noted. A digest of the protocol: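 CellTiter-Glo luminescence after 48 h compound exposure of Gen2.2 cells; percent activity set with DMSO as 100% and bortezomib (9.2 uM final) as 0%. Cells seeded at 500 per well, RPMI + 10% FBS, 37 °C.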

Experiment [3] can be described thus: qHTS profiling for inhibitors of Plasmodium falciparum (DD2) proliferation (AID 743323). The settings on record: lower = more inhibition; at 28.7 µM (top of the series) unless noted. The method in brief: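 SYBR Green fluorescence (ex 485, em 535 nm) of lysed cultures gives parasite DNA content; wells normalized to artemisinin (0.29 uM) and DMSO controls. Infected red cells: 0.3% parasitemia, 2.5% hematocrit, 72 h, 37 C.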

Experiment [4] can be described thus: qHTS profiling for inhibitors of Plasmodium falciparum (HB3) proliferation (AID 743324; active means well fitted curve in the direction sought with a large enough effect; an effect the other way counts as inactive or inconclusive;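 further: 100% = DMSO vehicle wells and 0% = artemisinin-treated control wells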). The settings on record: Plasmodium falciparum HB3 blood-stage proliferation; at 28.7 µM (top of the series) unless noted. A digest of the protocol: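 P. falciparum HB3 grown in erythrocytes (0.3% parasitemia, 2.5% hematocrit final) with compound for 72 h at 37 C, 5% CO2. Parasite DNA detected by SYBR Green after saponin/triton lysis overnight; normalized to 0.29 uM artemisinin and DMSO.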

A short description of experiment [5]: qHTS profiling of the MIPE4 collection as inhibitors of Plasmodium falciparum (3D7) proliferation (AID 743344).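 Further: scaled between DMSO vehicle wells and 0.29 µM artemisinin as full inhibition.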 The settings on record: P. falciparum 3D7 in erythrocytes, SYBR Green DNA fluorescence, 72 h; at 28.5 µM (top of the series) unless noted. The method in brief:
(§1)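 Erythrocytes infected with P. falciparum (0.3% parasitemia, 2.5% hematocrit) incubated with compounds 72 h at 37 C, 5% CO2. Lysis with saponin/Triton buffer containing SYBR Green I, overnight at room temperature in the dark; DNA fluorescence (485/535 nm) normalised to 0.29 uM artemisinin and DMSO.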

Experiment [6] can be described thus: qHTS profiling of the MIPE4 collection as inhibitors of Plasmodium falciparum (DD2) proliferation (AID 743345). The settings on record: P. falciparum Dd2 in erythrocytes, SYBR Green DNA, 72 h; at 28.5 µM (top of the series) unless noted. A digest of the protocol: as §1
Experiment [7] can be described thus: qHTS profiling of the MIPE4 collection as inhibitors of Plasmodium falciparum (DD2) proliferation (Rep 2) (AID 743346). The settings on record: P. falciparum Dd2 in erythrocytes, SYBR Green DNA, 72 h; at 28.5 µM (top of the series) unless noted. The method in brief:
as §1

Experiment [8] can be described thus: qHTS profiling of the MIPE4 collection as inhibitors of Plasmodium falciparum (HB3) proliferation (AID 743347).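 Further: plate controls were DMSO vehicle wells for no effect and artemisinin wells for full effect.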 The settings on record: P. falciparum HB3 in erythrocytes, SYBR Green DNA, 72 h; at 28.5 µM (top of the series) unless noted. The method in brief:
as §1

Experiment [9] in a line: qHTS assay for cell viability of HEK293 cells (AID 743288; active means well fitted curve in the direction sought with a large enough effect; an effect the other way counts as inactive or inconclusive; further: nearly all actives have a fitted effect of over 50% in size; further: potency means the concentration at half of the fitted maximal effect; on max response: on the % scale 0 is the no-effect control and ±100 the full control effect). The settings on record: ATP luminescence (CellTiter-Glo), 18 h; max response: stronger effect = lower value. A digest of the protocol:
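Environmental chemicals tested in qHTS format against parental HEK293 cells; 18 h treatment, 37 C; read-out ATP luminescence (CellTiter-Glo), 30 min RT development.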

The nature of experiment [10]: qHTS assay for cell viability of the p53RE-bla HCT-116 cell line (AID 743292; active means well fitted curve in the direction sought with a large enough effect; an effect the other way counts as inactive or inconclusive; further: nearly all actives have a fitted effect of over 55% in size; further: potency means the concentration at half of the fitted maximal effect). A digest of the protocol:
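Readout: CellTiter-Glo luminescence after 30 min RT. Treatment: compounds in DMSO, 16 h, 37 C. Cells: CellSensor p53RE-bla HCT-116, 4,000/well, preincubated 5 h.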

For the compound `O=C(OC1C[C@H]2CC[C@@H](C1)[N+]21CCCC1)C(O)(c1ccccc1)c1ccccc1` (stereo not given in full), in experiment [1], the max response is -10.3% (inactive). In addition, the cell viability, % of control (lower = more cytotoxic) in [2] came to 120%.
Consider `CC(C)C[C@H](NC(=O)[C@H](Cc1ccccc1)NC(=O)c1cnccn1)B(O)O`, for which the Potency in [1] is 118 nM (active) and 316 nM (active). Besides, the activity, percent of control in [3] was -0.17%. Further, the remaining proliferation (% of control), lower = more inhibition in experiment [4] is -0.165%. For the same compound, the parasite growth, % of DMSO control in experiment [5] was found to be 4.91%. Further, the parasite growth remaining, % of DMSO control (lower = more inhibition) in experiment [6] was 7.19%. In experiment [7], the parasite growth, % of control (lower = inhibition) turned out to be 7.61%. The compound further came in with a growth, % of control in [8] of 3.13%. The cell viability, % of control (lower = more cytotoxic) in [2] came to 3.61%.
Regarding `CN(C)c1ccc2nc3ccc(=[N+](C)C)cc-3sc2c1`, the Potency in experiment [1] was 166 nM (active) and 303 nM (active); in [9] it was 11.2 µM (active); in [10], 28.2 µM (active). Further, in experiment [3], the activity, percent of control is 3.2% [at 57.5 µM]. In addition, the remaining proliferation (% of control), lower = more inhibition in experiment [4] was 14.3% [at 57.5 µM]. Also, the parasite growth, % of DMSO control in experiment [5] was 60.1% and 20%. In addition, in experiment [6], the parasite growth remaining, % of DMSO control (lower = more inhibition) was 16.9% and 18.5%. Moreover, the parasite growth, % of control (lower = inhibition) in experiment [7] was 6.81% and 13.3%. Also, in experiment [8], the growth, % of control was 43.4% and 10.1%. For the same compound, in [2], the cell viability, % of control (lower = more cytotoxic) came to 10.9%.
Regarding `Cc1cccc(C#Cc2ccccc2)n1`, the max response in [1] is 7.87% (inactive). For the same compound, the activity, percent of control in experiment [3] was 85.7%. The remaining proliferation (% of control), lower = more inhibition in experiment [4] is 75.6%. Also, the parasite growth, % of DMSO control in experiment [5] turned out to be 23.9%. This compound gave a parasite growth remaining, % of DMSO control (lower = more inhibition) in experiment [6] of 98.6%. In [7], the parasite growth, % of control (lower = inhibition) was found to be 36.6%. This compound also displayed a growth, % of control in experiment [8] of 42%. Besides, the cell viability, % of control (lower = more cytotoxic) in experiment [2] was found to be 40.7%.
Turning to `COCCCOc1ccnc(CS(=O)c2nc3ccccc3[nH]2)c1C` (stereo not given), the max response in experiment [1] was 2.05% (inactive). In addition, the cell viability, % of control (lower = more cytotoxic) in experiment [2] came out at 139%.
`Cc1ccc(NC(=O)c2ccc(CN3CCN(C)CC3)cc2)cc1Nc1nccc(-c2cccnc2)n1`: the Potency in experiment [1] was 12.6 µM (active). Moreover, the activity, percent of control in [3] is 7.63%. This compound came in with a parasite growth, % of DMSO control in [5] of 6.13%. This compound came in with a parasite growth remaining, % of DMSO control (lower = more inhibition) in experiment [6] of 10.8%. Moreover, the parasite growth, % of control (lower = inhibition) in [7] was 24.1%. The cell viability, % of control (lower = more cytotoxic) in [2] was 308%.
With `CCN(CC)C(=S)SSC(=S)N(CC)CC`, in experiment [1], the Potency was 3.98 µM (active) and 60.5 nM (active) and 74.3 nM (active). In addition, in experiment [10], the Potency result was “inactive”. In [5], this compound returned a parasite growth, % of DMSO control of 65.9%. Moreover, the parasite growth remaining, % of DMSO control (lower = more inhibition) in [6] came to 92.7%. Also, in [7], the parasite growth, % of control (lower = inhibition) turned out to be 53.4%. The same compound yielded a growth, % of control in experiment [8] of 64.3%. Further, in experiment [2], the cell viability, % of control (lower = more cytotoxic) worked out at 6.77%.
Consider `COC(=O)[C@H](Cc1ccccc1)NC(=O)[C@@H](N)CC(=O)O` (H-Asp-Phe-OMe), for which the max response in experiment [1] is 15.3% (inactive) and 2.54% (inactive); in experiment [9], -2.43% (inactive) and -2.64% (inactive). The Potency result in [10] was “inactive”. Moreover, the parasite growth, % of DMSO control in experiment [5] turned out to be 88.6%. The compound further registered a parasite growth remaining, % of DMSO control (lower = more inhibition) in experiment [6] of 22.1%. Moreover, the parasite growth, % of control (lower = inhibition) in experiment [7] stood at 118%. For the same compound, the growth, % of control in experiment [8] is 107%. In addition, the cell viability, % of control (lower = more cytotoxic) in experiment [2] was 280%.
Regarding `O=C(NCC1CCCCN1)c1cc(OCC(F)(F)F)ccc1OCC(F)(F)F` (stereo not given), the cell viability, % of control (lower = more cytotoxic) in [2] worked out at 42.6%.
For the compound `O=c1cc(N2CCOCC2)oc2c(-c3ccccc3)cccc12`, the max response in experiment [1] was 3.56% (inactive). Besides, the activity, percent of control in experiment [3] amounted to 96.7%. The compound further gave a parasite growth, % of DMSO control in experiment [5] of 51.9%. Besides, in experiment [7], the parasite growth, % of control (lower = inhibition) was determined as 78.4%. Besides, the cell viability, % of control (lower = more cytotoxic) in [2] is 13.3%.
As for `c1ccc2[nH]c(-c3cscn3)nc2c1`, the max response was 16.1% (inactive) in [1]; -17.6% (inactive) and -12.7% (inactive) in [9]. Besides, in [10], the Potency entry is “inactive”. This compound yielded a parasite growth, % of DMSO control in experiment [5] of 11.2%. The parasite growth remaining, % of DMSO control (lower = more inhibition) in experiment [6] was determined as 87.1%. In addition, the parasite growth, % of control (lower = inhibition) in [7] turned out to be 33.5%. Also, in [8], the growth, % of control was 9.5%. In experiment [2], the cell viability, % of control (lower = more cytotoxic) was 245%.
Take `OC(CN1CCN(c2cccc(Cl)c2)CC1)C(c1ccccc1)c1ccccc1` (stereo not given): in experiment [1], the max response is 26.8% (inactive). The same compound yielded a parasite growth, % of DMSO control in experiment [5] of 42.2%. The compound also yielded a parasite growth remaining, % of DMSO control (lower = more inhibition) in [6] of 90.9%. The parasite growth, % of control (lower = inhibition) in experiment [7] is 66%. In addition, the cell viability, % of control (lower = more cytotoxic) in experiment [2] amounted to 319%.
